Here are results for ten compounds from PubChem BioAssay (NCI).

Among the test systems are RPMI-8226 leukemia; OVCAR-8 ovarian; OVCAR-5 ovarian; OVCAR-4 ovarian; SK-OV-3 ovarian; OVCAR-3 ovarian; HS 578T breast; NCI/ADR-RES ovarian; T-47D breast; MDA-MB-435 melanoma; SW-620 colon; MCF7 breast; HCT-116 colon; HCC-2998 colon; KM12 colon; BT-549 breast.
Experiment in all cases: NCI-60 one-dose screen, 48 h (100 = growth as untreated, 0 = no growth, -100 = all killed)
Conditions in all cases: 10 µM unless noted

The structures appear in SMILES notation. This is part of a sample that, as a whole, favours compounds with a hit. Of some 83,000 tested, about 20% had one in any assay.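 Assay: single dose, 48 h. Readout: percent growth (0 = no net growth; negative = cell death). Active: <10.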 A number with no mark means an inactive call. Active and inactive are the calls of the source.

Consider `CCC(CCC(C)C1CCC2C3CC=C4CC(O)CCC4(C)C3CCC12C)C(C)C` (stereo unspecified) (tested in a mixture with another compound), for which the growth in the experiment with RPMI-8226 leukemia is 81.4%; in the experiment with OVCAR-8 ovarian it was 89.9%; in the experiment on OVCAR-5 ovarian it was 103%; with OVCAR-4 ovarian, 93.7%; in the experiment on SK-OV-3 ovarian, 127%; in the experiment on OVCAR-3 ovarian it was 103%. For the same compound, the growth with HS 578T breast is 87.3%; in the experiment with NCI/ADR-RES ovarian, 59.6%; with T-47D breast, 95.3%; in the experiment on MDA-MB-435 melanoma, 85%; in the experiment with SW-620 colon, 104%; in the experiment on MCF7 breast, 95.8%. The results for the growth in the experiment with HCT-116 colon, in the experiment on HCC-2998 colon and with KM12 colon were 79%, -53.1% (active) and 91.4%, respectively.

For `CCC(c1ccccc1)c1noc(CCN(CC)CC)n1` (stereo unspecified), the growth with RPMI-8226 leukemia is 76.7%; in the experiment with OVCAR-8 ovarian it was 94.8%; in the experiment on OVCAR-5 ovarian, 89.8%; in the experiment on OVCAR-4 ovarian it was 109%; in the experiment with SK-OV-3 ovarian, 97%; in the experiment with OVCAR-3 ovarian, 115%. Besides, the growth in the experiment on HS 578T breast is 125%; in the experiment on NCI/ADR-RES ovarian it was 105%; in the experiment with T-47D breast, 94.4%; in the experiment with BT-549 breast, 84.6%; with MDA-MB-435 melanoma, 110%; in the experiment on SW-620 colon it was 120%. The growth with MCF7 breast is 86.5%; in the experiment with HCT-116 colon it was 92%; with HCC-2998 colon, 106%; with KM12 colon it was 105%.

On to `Nc1ncc(-c2cnn(C3CCNCC3)c2)cc1-c1nc2cc(Cl)ccc2o1`, for which the growth is -81% (active) in the experiment with RPMI-8226 leukemia; -52.5% (active) in the experiment on OVCAR-8 ovarian; -81.2% (active) in the experiment with OVCAR-5 ovarian; -83.1% (active) in the experiment with OVCAR-4 ovarian; -81.5% (active) in the experiment on SK-OV-3 ovarian; -100% (active) with OVCAR-3 ovarian. The growth is -68.4% (active) in the experiment on HS 578T breast; -50.5% (active) in the experiment on NCI/ADR-RES ovarian; -77.4% (active) with T-47D breast; 61.3% in the experiment on BT-549 breast; -100% (active) in the experiment on MDA-MB-435 melanoma; -100% (active) with SW-620 colon. The growth is -93.3% (active) with MCF7 breast, -100% (active) in the experiment on HCT-116 colon, -100% (active) in the experiment on HCC-2998 colon and -100% (active) with KM12 colon.

For the compound `Nc1nc(Cl)c2[nH]cnc2n1`, the growth was 107% in the experiment on RPMI-8226 leukemia; 109% in the experiment on OVCAR-8 ovarian; 93.5% with OVCAR-5 ovarian; 101% in the experiment on OVCAR-4 ovarian; 93.2% in the experiment on SK-OV-3 ovarian; 125% in the experiment on OVCAR-3 ovarian. In addition, the growth with HS 578T breast was 117%; with NCI/ADR-RES ovarian, 51%; with T-47D breast, 103%; in the experiment on MDA-MB-435 melanoma, 102%; in the experiment with SW-620 colon it was 105%; in the experiment with MCF7 breast, 108%. The growth in the experiment with HCT-116 colon was 104%; with HCC-2998 colon, -51.2% (active); in the experiment on KM12 colon it was 109%.

Take `Cc1ccc([N+](=O)[O-])cc1NC(=O)Nc1cccc(F)c1`: the growth with RPMI-8226 leukemia is 19.4%; with OVCAR-8 ovarian, 71.6%; with OVCAR-5 ovarian it was 89.6%; in the experiment on OVCAR-4 ovarian, 50.3%; in the experiment with SK-OV-3 ovarian it was 98.7%; in the experiment on OVCAR-3 ovarian, 51.8%. In addition, the growth in the experiment on HS 578T breast is 120%; in the experiment with NCI/ADR-RES ovarian it was 64.3%; with T-47D breast, 29.8%; in the experiment on BT-549 breast it was 92.7%; in the experiment with MDA-MB-435 melanoma, 76.7%; in the experiment with SW-620 colon, 99.7%. The growth with MCF7 breast was 69.8%; with HCT-116 colon, 44%; in the experiment on HCC-2998 colon, 91.8%; in the experiment with KM12 colon it was 80.9%.

On to `CCOC(=O)c1c(C)nc(C)c(C(=O)OCC)c1-c1cccnc1`, for which the growth with RPMI-8226 leukemia is 104%; in the experiment with OVCAR-8 ovarian, 112%; in the experiment on OVCAR-5 ovarian, 97.8%; with OVCAR-4 ovarian it was 97.8%; in the experiment with SK-OV-3 ovarian, 99.2%; with OVCAR-3 ovarian, 115%. Moreover, the growth was 122% with HS 578T breast; 103% in the experiment on NCI/ADR-RES ovarian; 92% in the experiment with T-47D breast; 106% in the experiment with BT-549 breast; 111% in the experiment with MDA-MB-435 melanoma; 112% in the experiment on SW-620 colon. Also, the growth in the experiment on MCF7 breast was 109%; with HCT-116 colon, 90%; in the experiment with HCC-2998 colon, 104%; with KM12 colon, 110%.

On to `CC1=NN(c2ccccc2Cl)C(=O)/C1=C\c1cn(S(=O)(=O)c2ccc(C)cc2)c2ccccc12`, for which the growth is 113% with RPMI-8226 leukemia; 108% in the experiment with OVCAR-8 ovarian; 88.1% in the experiment on OVCAR-5 ovarian; 103% in the experiment with OVCAR-4 ovarian; 105% in the experiment with SK-OV-3 ovarian; 110% in the experiment on OVCAR-3 ovarian. In addition, the growth in the experiment on HS 578T breast is 116%; with NCI/ADR-RES ovarian, 85.1%; with T-47D breast, 91.5%; with BT-549 breast it was 112%; in the experiment on MDA-MB-435 melanoma it was 105%; in the experiment with SW-620 colon, 98.4%. Also, the growth in the experiment on MCF7 breast was 113%; in the experiment on HCT-116 colon, 88.2%; in the experiment with HCC-2998 colon it was 88.5%; in the experiment with KM12 colon, 109%.

On to `O=c1[nH]c(=O)n(C2CC(O)C(CO)O2)cc1C(F)(F)F` (stereo unspecified), for which the growth in the experiment on RPMI-8226 leukemia is -23% (active); with OVCAR-8 ovarian it was 48.5%; in the experiment on OVCAR-5 ovarian, 54.5%; in the experiment on OVCAR-4 ovarian, 78.1%; in the experiment on SK-OV-3 ovarian, 74.3%; with OVCAR-3 ovarian, 69.7%. For the same compound, the growth in the experiment with HS 578T breast is 70.8%; in the experiment on NCI/ADR-RES ovarian, -56.9% (active); in the experiment on T-47D breast, 52.8%; in the experiment with MDA-MB-435 melanoma it was 47.8%; in the experiment on SW-620 colon, 52.7%; in the experiment on MCF7 breast it was 23.6%. Moreover, the growth is 39.4% in the experiment with HCT-116 colon and 51.8% with KM12 colon.

Consider `COc1cc2c(c(OC)c1OC)CCc1cnoc1-2`, for which the growth with RPMI-8226 leukemia is 98.1%; in the experiment with OVCAR-8 ovarian, 102%; in the experiment on OVCAR-5 ovarian it was 91.9%; with OVCAR-4 ovarian, 95%; with SK-OV-3 ovarian, 109%; in the experiment on OVCAR-3 ovarian it was 116%. The growth is 106% in the experiment on HS 578T breast; 94.3% in the experiment with NCI/ADR-RES ovarian; 97.7% with T-47D breast; 101% in the experiment with BT-549 breast; 103% with MDA-MB-435 melanoma; 114% in the experiment with SW-620 colon. The growth in the experiment on MCF7 breast is 104%; in the experiment on HCT-116 colon, 176%; in the experiment with HCC-2998 colon it was 90.1%; in the experiment on KM12 colon it was 106%.

`O=C1Nc2ccccc2C12Nc1cc(Cl)ccc1S2` (stereo unspecified): the growth in the experiment with RPMI-8226 leukemia is 42%; with OVCAR-8 ovarian it was 104%; with OVCAR-5 ovarian it was 104%; in the experiment on OVCAR-4 ovarian, 70.4%; in the experiment on SK-OV-3 ovarian it was 70.9%; in the experiment on OVCAR-3 ovarian it was 76.3%. The growth in the experiment with HS 578T breast was 135%; in the experiment with NCI/ADR-RES ovarian it was 97.2%; in the experiment with T-47D breast, 42.4%; with BT-549 breast, 76.2%; with MDA-MB-435 melanoma, 95.4%; with SW-620 colon, 120%. Moreover, the growth is 59.7% in the experiment on MCF7 breast, 84.5% in the experiment with HCT-116 colon, 110% with HCC-2998 colon and 80.4% in the experiment with KM12 colon.
